Experiment [1] deals with DLD1. The experiment in a line: cell viability (CellTiter-Glo) relative to plate median (fraction of plate median); higher = more viable cells. The conditions noted are these: 10 µM, treatment time 24 h. An outline of the steps:
(§1)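 Colorectal cancer cell lines carrying stably transduced lentiviral TCF/Wnt firefly luciferase reporters (7TFP or TCF4/Wnt) were plated in 384-well plates and treated 24 h later with kinase inhibitor library compounds at a final 10 µM for 24 h. Firefly luciferase or CellTiterGlo luminescence was read on parallel plates with a Tecan F500 reader. Signals were normalised per well to the plate median in webcellHTS2 (additive, no log transformation), and values are the mean of two independent replicates.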

In experiment [2] the test system is HCT116. Described as above. The conditions noted are these: 10 µM; treatment time 24 h; reporter: TCF4/Wnt. An outline of the steps:
as §1

Experiment [3] relates to SW480. Described as above. The conditions noted are these: 10 µM; treatment time 24 h; reporter: 7TFP. An outline of the steps: as §1
Experiment [4] deals with DLD1. Nature of the experiment: TCF/Wnt firefly luciferase reporter signal relative to plate median (fraction of plate median); higher = higher Wnt reporter signal. The conditions noted are these: 10 µM, treatment time 24 h. In a few lines:
as §1

Experiment [5] relates to HCT116. The experiment is described as above. The conditions noted are these: 10 µM; treatment time 24 h; reporter: TCF4/Wnt. An outline of the steps: as §1
The subject of experiment [6] is SW480. The description is as above. The conditions noted are these: 10 µM; treatment time 24 h; reporter: 7TFP. In a few lines: as §1
Experiment [7] concerns DLD1. Nature of the experiment: cell viability (CellTiter-Glo) relative to plate median (fraction of plate median); higher = more viable cells. The conditions noted are these: 5 µM; treatment time 24 h; reporter: 7TFP. In a few lines:
(§2)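 Normalisation used webcellHTS2 in additive mode without log transformation, scaling each well's luminescence to the plate median. The luminescence was firefly luciferase or CellTiterGlo, read on a Tecan F500 from parallel plates of colorectal cancer cells stably transduced with lentiviral TCF/Wnt firefly luciferase reporters. Those cells had been given library compounds at a final 5 µM for 24 h, and two independent replicates were averaged.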

For experiment [8], the system named is HCT116. Described as above. The conditions noted are these: 5 µM; treatment time 24 h; reporter: TCF4/Wnt. An outline of the steps: as §2
For experiment [9], the system named is SW480. The description is as above. The conditions noted are these: 5 µM; treatment time 24 h; reporter: 7TFP. In a few lines:
as §2

The subject of experiment [10] is DLD1. The experiment in a line: TCF/Wnt firefly luciferase reporter signal relative to plate median (fraction of plate median); higher = higher Wnt reporter signal. The conditions noted are these: 5 µM; treatment time 24 h; reporter: 7TFP. An outline of the steps:
as §2

Experiment [11] concerns SW480. The description is as above. The conditions noted are these: 5 µM; treatment time 24 h; reporter: 7TFP. In a few lines:
as §2

± gives the standard deviation of the averaged measurements.

`Cn1cc(C2=C(c3cn(C4CCN(Cc5ccccn5)CC4)c4ccccc34)C(=O)NC2=O)c2ccccc21`: the cell viability in the experiment on DLD1 [1] (reporter: 7TFP) was found to be 0.854 ± 0.016; in the experiment with DLD1 [1] (reporter: TCF4/Wnt), 0.931 ± 0.059; in the experiment with HCT116 [2], 1.08 ± 0.071; with SW480 [3], 0.931 ± 0.081. The “TCF/Wnt firefly luciferase reporter signal” value worked out at 1.98 ± 0.86 with DLD1 [4] (reporter: 7TFP), 1.38 ± 0.18 in the experiment on DLD1 [4] (reporter: TCF4/Wnt), 2.9 ± 0.54 with HCT116 [5] and 1.45 ± 0.17 in the experiment with SW480 [6].

Consider `O=c1c(O)c(-c2ccc(O)c(O)c2)oc2c(O)c(O)cc(O)c12`, for which the cell viability in the experiment with DLD1 [7] came out at 0.905 ± 0.12; with HCT116 [8] it was 1.1 ± 0.085; in the experiment with SW480 [9] it was 0.9465 ± 0.00071. For the same molecule, the “TCF/Wnt firefly luciferase reporter signal” value with DLD1 [10] is 0.9395 ± 0.0035; in the experiment with SW480 [11], 0.916 ± 0.033.

`COC[C@]12CN(C=O)[C@@H]3[C@@H]4[C@H](OC)[C@H]1[C@@]3([C@@H](OC)C[C@H]2O)[C@@H]1C[C@@]2(O)[C@H](OC(=O)c3ccccc3)[C@@H]1[C@]4(OC(C)=O)[C@@H](O)[C@@H]2OC`: the cell viability in the experiment on DLD1 [7] came to 1.01 ± 0.057; in the experiment with HCT116 [8] it was 1.17 ± 0.057; with SW480 [9], 1.05 ± 0.071. Moreover, the “TCF/Wnt firefly luciferase reporter signal” value turned out to be 0.934 ± 0.15 with DLD1 [10] and 1.02 ± 0.052 in the experiment on SW480 [11].

In the case of `COc1ccc2c(c1OC)C(=O)O[C@H]2[C@H]1c2cc3c(cc2CCN1C)OCO3`, the cell viability in the experiment on DLD1 [7] was determined as 1.06 ± 0.09; in the experiment with HCT116 [8] it was 1.04 ± 0.061; with SW480 [9] it was 0.9915 ± 0.0078. Further, the “TCF/Wnt firefly luciferase reporter signal” value in the experiment on DLD1 [10] came out at 1.08 ± 0.028; in the experiment on SW480 [11], 1.03 ± 0.069.

Take `COc1ccc(O)c2c(=O)c3c(OC)cc4c(c3oc12)C1C=COC1O4` (centres undefined): the cell viability amounted to 1.06 ± 0.057 in the experiment on DLD1 [7], 1.03 ± 0.057 in the experiment on HCT116 [8] and 1.02 ± 0.028 in the experiment on SW480 [9]. Besides, the figures for the “TCF/Wnt firefly luciferase reporter signal” value with DLD1 [10] and with SW480 [11] were 1.01 ± 0.11 and 0.999 ± 0.044, respectively.

For the molecule `C[C@H]1CC[C@]2(NC1)O[C@H]1C[C@H]3[C@@H]4CC[C@H]5C[C@@H](O)CC[C@]5(C)[C@H]4CC[C@]3(C)[C@H]1[C@@H]2C`, the cell viability is 0.956 ± 0.076 in the experiment with DLD1 [7], 1.01 ± 0.052 in the experiment on HCT116 [8] and 0.988 ± 0.06 in the experiment on SW480 [9]. For the same molecule, the “TCF/Wnt firefly luciferase reporter signal” value in the experiment with DLD1 [10] amounted to 1.03 ± 0.035; with SW480 [11] it was 1.09 ± 0.057.

In the case of `Cc1ccccc1-n1c(Cn2cnc3c(N)ncnc32)nc2cccc(C)c2c1=O`, the cell viability came to 1.05 ± 0.05 in the experiment with DLD1 [1] (reporter: 7TFP), 0.964 ± 0.029 in the experiment with DLD1 [1] (reporter: TCF4/Wnt), 1.19 ± 0.064 in the experiment with HCT116 [2] and 0.947 ± 0.027 in the experiment on SW480 [3]. Further, the “TCF/Wnt firefly luciferase reporter signal” value in the experiment on DLD1 [4] (reporter: 7TFP) is 1.02 ± 0.021; in the experiment on DLD1 [4] (reporter: TCF4/Wnt), 0.941 ± 0.027; in the experiment with HCT116 [5], 1.18 ± 0.057; in the experiment on SW480 [6], 0.9485 ± 0.005.

As for `CN[C@@H](C)[C@@H](O)c1ccccc1`, the cell viability in the experiment on DLD1 [7] amounted to 0.9265 ± 0.0021; with HCT116 [8], 1.02 ± 0.035; in the experiment with SW480 [9], 0.978 ± 0.06. Also, the “TCF/Wnt firefly luciferase reporter signal” value in the experiment with DLD1 [10] was found to be 0.993 ± 0.067; in the experiment on SW480 [11], 1.03 ± 0.064.

As to `O=C1CCCN1CC#CCN1CCCC1`, the cell viability with DLD1 [7] was determined as 1.07 ± 0.092; in the experiment on HCT116 [8], 1.11 ± 0.028; in the experiment on SW480 [9] it was 1.05 ± 0.042. The “TCF/Wnt firefly luciferase reporter signal” value with DLD1 [10] was found to be 1.01 ± 0.032; in the experiment on SW480 [11], 0.8175 ± 0.0035.

As to `CCCN1C[C@H](CSC)C[C@@H]2c3cccc4[nH]cc(c34)C[C@H]21`, the results for the cell viability in the experiment with DLD1 [7], with HCT116 [8] and in the experiment with SW480 [9] were 0.934 ± 0.0057, 0.986 ± 0.049 and 0.863 ± 0.086, respectively. Also, the “TCF/Wnt firefly luciferase reporter signal” value is 1 in the experiment with DLD1 [10] and 1.015 ± 0.0071 in the experiment on SW480 [11].

For the molecule `Cc1ccccc1-n1c(Cn2ncc3c(N)ncnc32)nc2cccc(C)c2c1=O`, the cell viability in the experiment on DLD1 [1] (reporter: 7TFP) came out at 1.07 ± 0.028; with DLD1 [1] (reporter: TCF4/Wnt), 1.03; with HCT116 [2], 1.22 ± 0.21; in the experiment on SW480 [3], 1 ± 0.036. In addition, the “TCF/Wnt firefly luciferase reporter signal” value in the experiment on DLD1 [4] (reporter: 7TFP) amounted to 1.11 ± 0.13; with DLD1 [4] (reporter: TCF4/Wnt), 0.77 ± 0.022; in the experiment with HCT116 [5], 0.604 ± 0.42; with SW480 [6] it was 0.879 ± 0.2.

(Values after the supplement of paper PMC6522484.)
